Measurements from PubChem BioAssay AID1893 (NMMLSC, 2009).
About 120 (2%) of roughly 5,900 compounds were called active. Cut-off read from the data, not from the text of the source: active = percent response mostly above about 71% (no sharp cut-off); inactive = mostly below about 38%. Only a sample is shown.

Each molecule was assayed on MEKK2 (MAP3K2) mutant PB1 domain binding MEK5, human (assay: mutant MEKK2 PB1-MEK5 binding signal retest – biochemical, single concentration, multiplex bead flow cytometry, confirmation (AID 1893;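 note: higher means compound restores mutant binding toward wildtype level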)). Settings: Alexa488-MEK5 binding to MEKK2 mutant, at 10 µM, stronger effect = higher value.

Percent response, inactive:
Cc1ccc2c(C)c(C(=O)N3CCN(c4ccncc4)CC3)oc2c1C 31%
COc1cccc(OCC(=O)NNC(=O)c2cnccn2)c1 -1%
CC1(C)Cc2cccc(OCC(=O)N3CCN(c4ccc([N+](=O)[O-])cc4)CC3)c2O1 1%
C=CCn1c(P(C)(=O)O)nc2ccccc21 -4%
CCc1ccc2nc(Nc3ncc(C(C)=O)c(C)n3)nc(C)c2c1 0%
Cc1no[n+]([O-])c1COc1ccccc1/C=C1\NC(=S)NC1=O -5%
Cc1nn(-c2ccccc2)c(NC(=O)c2cccs2)c(-c2ccc(Cl)cc2)c1=O -4%
CC(C)CC(=O)NC(=S)Nc1cc(C(=O)O)ccc1Cl -1%
CCOC(=O)c1sc2nc(C)nc(SCC(N)=O)c2c1C 5%
Cc1ccc(C(=O)N/C(=C/c2ccco2)C(=O)NCCc2c[nH]c3ccccc23)cc1C -4%
Cc1noc(C)c1S(=O)(=O)N(C)Cc1ccccc1 5%
O=C(O)CCCC(=O)Nc1ccc(Oc2cccc(C(F)(F)F)c2)nc1 4%
COc1cc(-c2nc(-c3ccncc3)no2)cc(OC)c1OC 6%
CCOC(=O)c1cc2occc2n1CC(=O)N1CCN(C(=O)c2ccco2)CC1 -10%
O=C(Nc1ccn(Cc2ccccc2)n1)c1cccc(F)c1 -3%
Cn1c(C(=O)NCCCN2CCCCC2)cc2sccc21 10%
CCCCN1C(=O)/C(=C(/C#N)C(N)=O)c2ccccc21 -2%
COc1cccc(/C(C)=N/Nc2ncc(Cl)cc2Cl)c1 -3%
O=C(NCCCN1CCCCCC1)C1CC(=O)N(C2CCCC2)C1 (stereo not drawn) -29%
O=c1[nH]c(=S)[nH]c2[nH]c(=S)[nH]c12 -2%
CCN(CC)CCOCCOc1ccc(Cl)c2ccccc12 22%
COc1cccc(CNCCc2c[nH]c3ccccc23)c1OCc1ccccc1F 9%
CCOC(=O)CN(C)S(=O)(=O)c1ccc(-c2cc(C(=O)OC)sc2C(F)(F)F)cc1 -3%
COC(=O)c1c(NC(=O)COc2ccc(Cl)cc2Cl)sc2c1CC(C)(C)NC2(C)C 36%
CCOC(=O)Cc1csc(NC(=O)CSc2nc(C)cc(=O)[nH]2)n1 -5%
Cc1c(-c2ccccc2)cn2c1-c1ccc(C)n1CC2 0%
CCCN(CCC)c1nc2c(C)cccn2c(=O)c1/C=C1/SC(=S)N(Cc2ccco2)C1=O -17%
O=C(O)c1cccnc1NC1CCCC1 13%
CCCc1nnc(SCC(=O)N2C(C)CCCC2C)n1CC (stereo not drawn) 10%
C/C=C/c1ccc(OCCCCN2CCC(C)CC2)c(OC)c1 4%
CNC(C)C#Cc1ccc2sc3cc(OC)c(OC)cc3c(=O)c2c1 (stereo not drawn) 16%
Cc1cc(C(=O)OCC(=O)N2c3ccccc3NC(=O)C2(C)C)c(C)n1-c1ccccc1 1%
Cc1ccc(NC(=O)COc2ccc(-n3ccnc3)cc2)cc1Cl 21%
Cc1ccc(C(=O)NC(=S)Nc2ccc3[nH]c(=O)[nH]c3c2)cc1C 4%
O=C1Nc2ccc(Br)cc2/C1=N/N=C/C1=C(N2CCOCC2)C(=C\c2ccccc2)/CC1 -20%
C#CCOCCOCCOCCNc1nc(N2CCN(C(=O)[C@H](CCCCN)n3cc([C@@H](N)C(C)CC)nn3)CC2)nc(N2CCN(C(=O)[C@H](Cc3ccc(O)cc3)n3cc([C@@H](N)C(C)CC)nn3)CC2)n1 (stereo partly drawn) 52%
COc1ccc(S(=O)(=O)Nc2ccc3oc(C)c(C(C)=O)c3c2)cc1 -3%
O=C(Cc1cccs1)N/N=C/c1ccc(OCc2ccccc2)cc1 3%
N#C/C(=C\C1=C(N2CCOCC2)C(=C\c2ccccc2)/CC1)C(=O)Nc1ccccc1F -38%
Cc1cc(C)nc(-n2ncc3c2CC(c2ccc(C(C)C)cc2)CC3=O)n1 (stereo not drawn) 0%
Cc1ccc(Nc2nc(CSc3nnc(-c4ccncc4)n3-c3ccccc3C)cs2)cc1 1%
COc1ccc(N2CCN(Cc3nnc(-c4ccccc4)o3)CC2)cc1 -5%
Cc1nc(N=C(N)N)nc2c(C)cccc12 10%
Cn1c(=NC(=O)CSCC(=O)N2CCOCC2)sc2ccccc21 -15%
Cc1cc(C)c(NC(=O)C[N+](C)(C)CC(O)COc2cccc3ccccc23)c(C)c1 (stereo not drawn) 35%
CCCCn1c(SCC(=O)NCCc2ccc(OC)c(OC)c2)nc2c1c(=O)n(C)c(=O)n2C 0%
CCOc1cc(C(=O)OCC(=O)Nc2cccc(C)c2)ccc1OCC(=O)N1CCOCC1 0%
COc1ccccc1N1CCN(CCCCOc2ccc(F)cc2)CC1 0%
Cc1ccc(S(=O)(=O)NC(=O)N2CCCC(C)(C)C2)cc1 -1%
O=C(O)c1cc(Cl)c(Cl)cc1C(=O)Nc1cccc2ncccc12 -2%
COc1ccc(-c2[nH]ncc2CN(C)Cc2c(C)n[nH]c2C)c(OC)c1 11%
CCN1CCN(c2nc(Nc3cc(OC)ccc3OC)nc(Nc3cc(OC)ccc3OC)n2)CC1 25%
C=CCn1c(=S)sc2c(=O)[nH]c(C)nc21 1%
O=C(NC1CCN(Cc2ccccc2)CC1)c1cc(Br)c(Br)[nH]1 18%
CC(=O)Nc1ccc(-c2nc3ccccc3o2)cc1 -2%
Cc1c(C#N)c2ncn(CC#N)c(=O)c2n1-c1ccccc1 -7%
O=C(NCC1CCCCC1)c1cc(S(=O)(=O)N2CCCCC2)ccc1N1CCOCC1 -16%
COc1cc(/C=C2\SC(=S)N(Nc3ncc(C(F)(F)F)cc3Cl)C2=O)cc(OC)c1OC -10%
O=C(NCc1ccccc1Cl)NC(=O)c1csc([N+](=O)[O-])c1 1%
CCc1ccc(-c2nn(-c3ccccc3)cc2CSC(=N)N)cc1 68%
CCN(CC)CCCNC(=O)c1ccc2c(=O)n(Cc3ccc4c(c3)OCO4)c(=S)[nH]c2c1 7%
O=C(Nc1cccnc1)c1cc(Cl)ccc1Cl 3%
COc1ccccc1N=C(C)C1=C(O)COC1=O 7%
Cc1c(S(=O)(=O)NCc2ccccc2)c(=O)n(C)c(=O)n1C 2%
CCO[C@H]1OC(C(=O)N2CCOCC2)=C[C@@H](c2ccc3c(c2)OCO3)[C@@H]1CCCO 4%
COc1cc(CC(=O)N/N=C/c2ccccc2)c([N+](=O)[O-])cc1OC 4%
O=C(OCc1cc(Cl)ccc1OC(F)F)c1cccnc1 -8%
CCCCNC(=O)N1CCCC(N(C)CCc2ccc(OC)c(OC)c2)C1 (stereo not drawn) -2%
COc1cc2c(cc1OC)CN(C(=O)c1ccc(S(=O)(=O)N3CCCCCC3)cc1)CC2 -1%
O=C(NCCCN1CCN(c2ccc(F)cc2)CC1)Nc1ccc([N+](=O)[O-])cc1 26%
O=C(O)/C(=C/c1cccnc1)NC(=O)c1ccccc1 1%
O=C(NCCC1=CCCCC1)c1ccc(Cl)c([N+](=O)[O-])c1 5%
CN(C)CCCN(C(=O)c1ccc(S(=O)(=O)N2CCCc3ccccc32)cc1)c1nc2ccc(F)cc2s1 53%
COc1ccccc1NC(=S)N1CCN(c2ccc(F)cc2)CC1 -8%
C[N+](C)(C)CCNC(=O)c1c(O)c2c([nH]c1=O)CCCC2 -3%
CN(C)c1ccc(/C=C2\NC(=S)N(Cc3ccccc3)C2=O)cc1 -10%
Cc1cccc(OCCNC(=O)CSc2ccc(C(F)(F)F)cc2[N+](=O)[O-])c1 2%
COc1ccc(CNC(=O)C2CCN(S(C)(=O)=O)CC2)cc1 4%
Cc1ccc(N(CCC(=O)O)S(=O)(=O)c2cccc(C(F)(F)F)c2)cc1 1%
CCN1CCN(c2ccc(S(=O)(=O)N3CCCCC3)cc2NC(=O)Cc2c(Cl)cccc2Cl)CC1 20%
CCOC(=O)/C(C#N)=C/c1ccc(OCC(=O)Nc2ccccc2)c(OC)c1 1%
COc1ccc(S(=O)(=O)N2CN(CCc3ccc(OC)c(OC)c3)c3nc4ccccc4nc32)cc1 -4%
COC(=O)c1c(NC(=O)COC(=O)[C@@H](NS(=O)(=O)c2ccccc2)C(C)C)sc2c1CCC2 -1%
COCC(C)NC(=O)COc1nncc2ccccc12 (stereo not drawn) -7%
O=C(CN1CCN(C(=O)c2ccco2)CC1)Nc1ccc(Cl)c(C(F)(F)F)c1 7%
CC(C)c1ccc(C(=O)NCCCc2ccccc2)cc1 -5%
CCN(CC)C(=O)CC(c1ccc2c(c1)OCO2)c1c(OC)cc(OC)c2c(-c3ccccc3)cc(=O)oc12 (stereo not drawn) -4%
CCc1nnc(NC(=O)c2sc3nc(C)cc(COC)c3c2N)s1 7%
CCOc1ccc(C(c2c(C)[nH][nH]c2=O)c2c(C)[nH][nH]c2=O)cc1OCC -3%
CCOC(=O)c1cc2c(nc1NC(=S)Nc1ccccc1)CC(C)(CC)OC2 (stereo not drawn) -4%
FC(F)(F)c1cccc(N/N=C/c2ccccc2)c1 28%
CCN(CC)CCC(c1ccc2c(c1)OCO2)c1c(OC)cc(OC)c2c(-c3ccccc3)cc(=O)oc12 (stereo not drawn) 28%
Cc1ccc(C)c(CN2CCC(CNC(=O)Nc3ccc(C)c(F)c3)CC2)c1 20%
